From the supplement of paper PMC10646978
± gives the standard deviation.

How the values were obtained:
Conditions in all cases: modulator concentration 10 µM
[1] = test system: RAW-Dual (murine macrophage reporter line); test: NF-kB reporter (SEAP) activity fold change vs agonist alone; higher = enhanced NF-kB activity
Outline: (§1)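 RAW-Dual murine macrophage reporter cells were plated at 50 000 per well in 384-well plates, pin-transferred compound to 10 μM final, and pre-incubated for 1 hour at 37 °C before a PRR agonist was added and the cells incubated overnight. NF-κB activity was read from supernatant SEAP with QUANTI-Blue at 620 nm absorbance, and IRF activity from Lucia luciferase with QUANTI-Luc by luminescence. Each signal was expressed as fold change by dividing by the mean agonist-only control on the same plate. Two replicate plates were averaged, with errors obtained by propagation.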

[2] = test system: RAW-Dual (murine macrophage reporter line); test: IRF reporter (Lucia luciferase) activity fold change vs agonist alone; higher = enhanced IRF activity
Outline: as §1

[3] = test system: RAW-Dual (murine macrophage reporter line); test: viability score (confluency relative to resting cells, overnight) (fraction); higher = more viable, active = viable (0.7 or more)
Outline: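 RAW-Dual macrophages in 384-well plates were treated overnight with compound at 10 μM final. IncuCyte imaging recorded confluency, and IncuCyte software built two confluency masks across every imaged well. The viability score expresses confluency relative to resting cells and was judged against a cutoff, which a compound met only if both masks exceeded 70% of resting cells.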

[4] = agonist: CpG ODN 1826 0.5 ug/mL

Row | Structure (SMILES) | NF-kB reporter [1, 4] | NF-kB reporter ([1]; agonist: LPS 0.1 ug/mL) | NF-kB reporter ([1]; agonist: MPLA […]) | IRF reporter ([2]; agonist: 3'3'-cGAMP 10 ug/mL) | IRF reporter ([2]; agonist: LPS 0.1 ug/mL) | IRF reporter ([2]; agonist: MPLA […]) | viability score [3]
1 | COc1cc(C(C)=O)ccc1OCCCN1CCC(c2noc3cc(F)ccc23)CC1 | 0.986 ± 0.15 | 1.17 ± 0.31 | 0.924 ± 0.056 | 0.834 ± 0.027 | 1.19 ± 0.2 | 1.12 ± 0.11 | 0.991 (active)
2 | CC1=C(C(=O)OC2CCCCC2)C(c2ccc(N(C)C)cc2)C2=C(CC(C)(C)CC2=O)N1 (centres undefined) | 0.767 ± 0.12 | 0.697 ± 0.08 | 1.16 ± 0.1 | 0.843 ± 0.083 | 0.943 ± 0.071 | 1.04 ± 0.22 | 1 (active)
3 | O=C(CN1CCN(c2ccccc2F)C1=O)N1CCCC(Oc2ccncn2)C1 (centres undefined) | 0.874 ± 0.21 | 0.941 ± 0.052 | 0.992 ± 0.092 | 0.507 ± 0.025 | 0.968 ± 0.15 | 1.13 ± 0.27 | 0.547 (inactive)
4 | Nc1c2c(nc3ccccc13)CCCC2 [Prestw-329] | 0.919 ± 0.075 | 0.967 ± 0.084 | 1.24 ± 0.11 | 1 ± 0.057 | 1.55 ± 0.12 | 1.66 ± 0.14 | 1 (active)
5 | Cc1cc(OCC(O)CN2CCCCC2C)cc(C)c1Cl.Cl (centres undefined) | 0.79 ± 0.15 | 0.97 ± 0.08 | 0.796 ± 0.048 | 0.955 ± 0.048 | 1.2 ± 0.17 | 1.25 ± 0.23 | 0.923 (active)
6 | COC(=O)c1c(NC(=O)C2CCCCC2)sc2c1CC(C)(C)NC2(C)C | 1.12 ± 0.095 | 1.24 ± 0.1 | 1.47 ± 0.16 | 0.764 ± 0.08 | 1.06 ± 0.1 | 1.82 ± 0.38 | 0.419 (inactive)
7 | O=C1CN(/N=C/c2ccc([N+](=O)[O-])o2)C(=O)N1 | 1.13 ± 0.27 | 1.14 ± 0.087 | 0.87 ± 0.068 | 0.821 ± 0.029 | 1.21 ± 0.16 | 1.14 ± 0.17 | 0.994 (active)
8 | NC(=O)c1cn(Cc2c(F)cccc2F)nn1 | 1.01 ± 0.075 | 0.951 ± 0.12 | 1 ± 0.049 | 1.17 ± 0.3 | 0.923 ± 0.08 | 0.906 ± 0.12 | 0.999 (active)
9 | Cc1ccc(C(=O)c2ccc(CC(=O)O)n2C)cc1 | 0.949 ± 0.071 | 1.01 ± 0.064 | 1.02 ± 0.048 | 0.995 ± 0.086 | 0.993 ± 0.1 | 1.02 ± 0.092 | 1 (active)
10 | C[C@H](Nc1ncnc2[nH]cnc12)c1cc2cccc(Cl)c2c(=O)n1-c1ccccc1 | 0.557 ± 0.042 | 0.808 ± 0.054 | 0.859 ± 0.024 | 0.728 ± 0.041 | 0.991 ± 0.095 | 1.1 ± 0.093 | 0.906 (active)
11 | Cc1ccc(S(=O)(=O)N2CCC2)cc1 | 1.03 ± 0.11 | 0.756 ± 0.097 | 1.07 ± 0.1 | 1.02 ± 0.047 | 1.37 ± 0.22 | 1.51 ± 0.39 | 1.02 (active)
12 | Cc1cn([C@@H]2C[C@@H](O)[C@H](CO)O2)c(=O)[nH]c1=O | 1.12 ± 0.086 | 0.998 ± 0.054 | 1.01 ± 0.065 | 1.09 ± 0.18 | 0.886 ± 0.04 | 0.82 ± 0.15 | 1.01 (active)
13 | Cc1cn[nH]c1 | 0.122 ± 0.015 | 0.0449 ± 0.0036 | 0.154 ± 0.0086 | 0.685 ± 0.032 | 1.81 ± 0.19 | 2.85 ± 0.43 | 0.702 (active)
14 | Cc1cccc(C(C)C)c1NC(=O)c1ccccc1Br | 0.951 ± 0.16 | 0.956 ± 0.085 | 0.953 ± 0.074 | 0.988 ± 0.044 | 1.28 ± 0.23 | 1.14 ± 0.12 | 0.971 (active)
15 | Br.CCCCn1c(=N)n(CC(=O)OC)c2ccccc21 | 1.13 ± 0.1 | 0.957 ± 0.081 | 1.05 ± 0.059 | 0.955 ± 0.055 | 1 ± 0.055 | 1.15 ± 0.15 | 0.999 (active)
16 | O=C(Cn1cnc([N+](=O)[O-])n1)Nc1cc(Oc2cccc(C(F)(F)F)c2)cc([N+](=O)[O-])c1 | 0.529 ± 0.043 | 0.806 ± 0.097 | 0.406 ± 0.043 | 0.902 ± 0.022 | 1.6 ± 0.14 | 1.51 ± 0.21 | 0.995 (active)
17 | CCCN1CCC(NCCc2ccc(Cl)cc2)CC1 | 1.18 ± 0.069 | 0.97 ± 0.081 | 1.1 ± 0.036 | 0.761 ± 0.028 | 0.994 ± 0.065 | 0.943 ± 0.11 | 0.995 (active)
18 | CN(C)CCCN(C(=O)Cc1ccc(F)cc1)c1nc2ccc(Cl)cc2s1.Cl | 0.447 ± 0.029 | 0.503 ± 0.079 | 1.08 ± 0.1 | 0.799 ± 0.035 | 0.714 ± 0.066 | 2.19 ± 0.47 | 0.0615 (inactive)
19 | COc1cc(C)n(CCNC(=O)c2ccccc2C(F)(F)F)c(=O)c1 | 0.904 ± 0.039 | 0.933 ± 0.076 | 1.12 ± 0.06 | 1.03 ± 0.055 | 1.34 ± 0.28 | 1.51 ± 0.4 | 0.941 (active)
20 | Cc1cc(Nc2cc(CN3CCOCC3)c3nc(C)c(Cc4ccc(Cl)cc4F)n3n2)[nH]n1 | 2.15 ± 0.29 | 1.46 ± 0.39 | 1.59 ± 0.13 | 0.291 ± 0.025 | 0.884 ± 0.16 | 2.72 ± 0.31 | 0.0653 (inactive)
21 | Cc1cc(/C=C/C#N)cc(C)c1Nc1ccnc(Nc2ccc(C#N)cc2)n1 | 0.602 ± 0.17 | 0.605 ± 0.044 | 1.3 ± 0.12 | 0.209 ± 0.014 | 0.662 ± 0.071 | 0.886 ± 0.13 | 0.985 (active)
22 | COc1c(-c2ccc3cc(NS(C)(=O)=O)ccc3c2)cc(-n2ccc(=O)[nH]c2=O)cc1C(C)(C)C | 0.43 ± 0.1 | 1.02 ± 0.056 | 0.827 ± 0.093 | 0.774 ± 0.043 | 1.2 ± 0.29 | 1.2 ± 0.15 | 1.01 (active)
23 | Cc1ccccc1N(CC(=O)NCCSc1ccc(Cl)cc1)S(=O)(=O)c1ccccc1 | 0.66 ± 0.079 | 1.01 ± 0.056 | 0.851 ± 0.056 | 0.64 ± 0.034 | 1.4 ± 0.11 | 1.1 ± 0.13 | 1 (active)
24 | COc1cccc(N2CC(C(=O)NC3CCN(c4nccn5c(C)nnc45)CC3)CC2=O)c1 (centres undefined) | 1.03 ± 0.051 | 1.06 ± 0.092 | 0.955 ± 0.088 | 0.968 ± 0.049 | 1.17 ± 0.073 | 1.08 ± 0.11 | 1.01 (active)
25 | COC1(C)CCC2OC2(C)CCC2C1CC2(C)C (centres undefined) | 1.31 ± 0.31 | 1.06 ± 0.053 | 1.04 ± 0.12 | 1.03 ± 0.041 | 1.28 ± 0.15 | 1.17 ± 0.13 | 0.87 (active)
26 | CCC1(C)CC(CCN)(c2ccc(C)cc2)CCO1 (centres undefined) | 0.826 ± 0.053 | 1.02 ± 0.08 | 0.992 ± 0.047 | 0.822 ± 0.048 | 0.904 ± 0.06 | 0.843 ± 0.083 | 0.962 (active)
27 | O=C(C=Cc1ccc(Br)cc1)c1c(-c2ccccc2)c2cc(Cl)ccc2[nH]c1=O | 0.876 ± 0.068 | 0.792 ± 0.055 | 1.03 ± 0.099 | 0.858 ± 0.039 | 1.4 ± 0.09 | 1.5 ± 0.16 | 0.997 (active)
